Records with an inconclusive call do not appear. Where a call stands in place of a potency, no number is given. Calls of active or inactive are those of the source. Calls come from the whole dose curve; as a rule, active = well fitted curve in the direction sought with a large enough effect; inconclusive = small, poorly fitted or top-dose-only effect, or another doubt; inactive = no such curve, though single readings can be large; an effect the other way counts as inactive or inconclusive.
What was measured:
[1] = test system: Zika virus NS2B-NS3 protease; test: Primary screen GU AMC qHTS for Zika virus inhibitors (AID 1347154); note: nearly all actives have a fitted effect of over 70% in size
Outline: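 Fluorogenic AMC-substrate cleavage by noncovalent NS2B-NS3 protease complex (25 nM, pH 8.0 Tris buffer with Tween 20) followed for 15 minutes at room temperature (~20% conversion). Percent inhibition from ex340/em450 signal change, fitted by 4-parameter Hill equation.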

[2] = test system: Zika virus NS2B-NS3 protease (linked construct); test: Primary screen NINDS Rhodamine qHTS for Zika virus inhibitors (AID 1347160); conditions: outcome: dose series up to 57.1 µM; note: nearly all actives have a fitted effect of over 55% in size
Outline: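 Purified NS2B-NS3 protease with the NS2B hydrophilic domain joined by a flexible linker (25 nM) in 10 mM Tris-HCl pH 8.0, 0.01% Tween 20, preincubated 15 min at RT with compound; Rhodamine110 peptide substrate 1.5 µM; fluorescence change over 15 min; 4-parameter Hill fit.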

[3] = Vero cells viability qHTS for Zika virus inhibitors (AID 1347167)
Outline: (§1)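 Compounds were tested in concentration series on cells grown in DMEM containing 4% FBS. After 24 to 48 hours, cellular ATP was measured by luminescence with CellTiter Glo.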

[4] = HepG2 cells viability qHTS for Zika virus inhibitors (AID 1347168)
Outline: as §1

[5] = biological target: Lysine-specific demethylase 5B (Homo sapiens) (UniProt Q9UGL1); test: Optimization screen for KDM5B Histone Demethylases FDH coupled qHTS against the LOPAC library (AID 1347166)
Lysine-specific demethylase 5B (Homo sapiens), sequence (Q9UGL1 whole entry, looked up): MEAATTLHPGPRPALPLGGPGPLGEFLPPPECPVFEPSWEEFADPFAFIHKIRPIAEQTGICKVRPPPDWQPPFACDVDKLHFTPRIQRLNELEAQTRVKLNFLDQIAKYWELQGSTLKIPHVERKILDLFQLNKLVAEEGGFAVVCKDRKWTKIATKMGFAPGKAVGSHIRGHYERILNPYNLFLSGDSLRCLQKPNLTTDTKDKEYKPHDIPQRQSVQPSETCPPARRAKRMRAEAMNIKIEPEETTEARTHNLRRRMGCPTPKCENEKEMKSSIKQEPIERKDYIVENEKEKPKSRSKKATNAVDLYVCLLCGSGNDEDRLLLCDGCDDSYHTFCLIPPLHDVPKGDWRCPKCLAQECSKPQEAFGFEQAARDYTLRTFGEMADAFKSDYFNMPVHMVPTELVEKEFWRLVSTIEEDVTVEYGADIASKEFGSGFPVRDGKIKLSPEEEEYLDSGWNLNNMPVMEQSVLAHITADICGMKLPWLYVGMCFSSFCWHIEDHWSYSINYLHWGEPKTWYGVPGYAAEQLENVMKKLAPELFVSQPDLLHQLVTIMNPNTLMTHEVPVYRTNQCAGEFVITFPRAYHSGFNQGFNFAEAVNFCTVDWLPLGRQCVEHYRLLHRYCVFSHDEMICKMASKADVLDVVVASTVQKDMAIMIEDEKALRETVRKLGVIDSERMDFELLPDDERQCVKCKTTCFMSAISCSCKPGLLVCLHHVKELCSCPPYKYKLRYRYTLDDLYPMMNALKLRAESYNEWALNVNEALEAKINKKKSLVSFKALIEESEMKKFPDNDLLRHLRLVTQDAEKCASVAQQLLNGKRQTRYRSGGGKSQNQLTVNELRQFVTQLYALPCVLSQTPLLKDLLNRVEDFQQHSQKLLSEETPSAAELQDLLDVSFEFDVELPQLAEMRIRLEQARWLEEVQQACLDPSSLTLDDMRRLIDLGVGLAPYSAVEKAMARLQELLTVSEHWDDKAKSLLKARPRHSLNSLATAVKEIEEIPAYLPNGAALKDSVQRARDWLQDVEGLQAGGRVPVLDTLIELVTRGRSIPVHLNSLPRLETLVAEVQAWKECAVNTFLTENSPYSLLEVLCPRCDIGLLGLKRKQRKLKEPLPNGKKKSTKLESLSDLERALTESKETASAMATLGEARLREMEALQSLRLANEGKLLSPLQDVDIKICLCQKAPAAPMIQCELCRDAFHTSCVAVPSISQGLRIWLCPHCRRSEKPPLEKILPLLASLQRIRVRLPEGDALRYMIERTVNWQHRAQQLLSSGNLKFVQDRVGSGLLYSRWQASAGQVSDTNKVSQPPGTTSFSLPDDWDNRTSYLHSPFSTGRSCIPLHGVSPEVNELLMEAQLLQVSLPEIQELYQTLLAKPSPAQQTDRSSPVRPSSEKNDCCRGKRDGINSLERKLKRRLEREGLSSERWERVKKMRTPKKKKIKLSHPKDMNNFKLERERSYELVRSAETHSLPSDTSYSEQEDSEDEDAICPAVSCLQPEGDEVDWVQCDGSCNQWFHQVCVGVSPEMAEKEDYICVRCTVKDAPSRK
Outline: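 KDM5BDeltaAP (200nM final) preincubated 10 min with compound, then 12.5uM H3K4Me3, 25uM a-ketoglutarate, ascorbate, Fe(II), NAD+ and FDH added; 50mM HEPES pH 7.5, 0.01% Tween-20. NADH fluorescence (340/450 nm) change over 30 min, room temperature.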

Compound: CN1C(=O)CN=C(c2ccccc2)c2cc(Cl)ccc21
- Potency [1]: inactive

Compound: C[C@]12CC[C@H](O)CC1=CC[C@@H]1[C@@H]2CC[C@]2(C)C(=O)CC[C@@H]12
- Potency [1]: inactive
- outcome [2]: inactive

Compound: COc1cc(CC#N)cc(OC)c1OC
- Potency [1]: inactive

Compound: C[C@H]1CNCCc2ccc(Cl)cc21
- Potency [1]: inactive

Compound: COP(=O)(OC)OC=C(Cl)Cl
- Potency [1]: inactive

Compound: CC(C)=CCN1CC[C@@]2(C)c3cc(O)ccc3C[C@@H]1[C@@H]2C
- Potency [1]: inactive
- outcome [3]: inactive
- outcome [4]: inactive

Compound: COC(=O)C1=CCCN(C)C1
- Potency [1]: inactive
- outcome [5]: inactive

Compound: CC(C)[N+](C)(CCC(C(N)=O)(c1ccccc1)c1ccccc1)C(C)C
- Potency [1]: inactive

Compound: CCC(=O)C(CCN(C)C)(c1ccccc1)c1ccccc1
- Potency [1]: inactive

Compound: Cc1ccc(N=CN(C)C=Nc2ccc(C)cc2C)c(C)c1
- Potency [1]: inactive

Compound: CCOC(=O)c1ncn2c1CN(C)C(=O)c1c(I)cccc1-2
- Potency [1]: inactive
- outcome [2]: inactive

Compound: O=C(N[C@H]1N=C(c2ccccc2F)c2cccc3c2N(CC3)C1=O)c1cc2ccccc2[nH]1
- Potency [1]: inactive
- outcome [2]: inactive

Compound: COc1ccc2c(C(=O)c3ccc(Cl)cc3)c(C)n(CC(=O)O)c2c1
- Potency [1]: inactive
- outcome [2]: inactive

Compound: CC1COC2(c3ccccc3Cl)c3cc(Cl)ccc3NC(=O)CN12 (centres undefined)
- Potency [1]: inactive

Compound: C[C@H](CN1CCOCC1)C(C(=O)N1CCCC1)(c1ccccc1)c1ccccc1
- Potency [1]: inactive

Compound: O=C(N[C@@H]1N=C(c2ccccc2F)c2cccc3c2N(CC3)C1=O)c1cc2ccccc2[nH]1
- Potency [1]: inactive

Compound: COc1ccc2c3c1O[C@H]1[C@@H](O)C=C[C@H]4[C@@H](C2)N(C)CC[C@@]341
- Potency [1]: inactive

From PubChem BioAssay (NCATS)
